Assay outcomes (PubChem)
Sampled rows, rich in hits. Any-hit rate of the full collection: about 19%.
HT1080 IDH1KD tx = qHTS for induction of synthetic lethality in tumor cells producing 2HG: qHTS for the HT-1080-IDH1KD cell line; Potency, µM (doses to about 46.1 µM), for the others: at the highest dose activity, negative = toxicity, most hits filed as cytotoxic; AID 686971, 2013; 2% of 360,000 active; HT-1080 IDH1 knockdown viability, ATP luminescence, 48 h;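 further: potency means the concentration at half of the fitted maximal effect; 0% = DMSO wells and -100% = cell-free medium wells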
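Using the IDH1-knockdown HT-1080 line run in the same batch and compound series as the NT line, viability after 48 h at 37 °C was determined by CellTiter-Glo luminescence and expressed as % activity.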
DT40 TDP1 no CPT = qHTS for Inhibitors of human tyrosyl-DNA phosphodiesterase 1 (TDP1): qHTS in cells in absence of CPT. DT40 Tdp1-/- hTDP1 cells, no CPT, ATP luminescence, 48 h. Potency, µM (doses to about 46.2 µM), for the others: at the highest dose activity change, negative = growth inhibition, actives largely listed as inhibitors. 15% of 420,000 active. AID 686978, 2013; further: potency means the concentration at half of the fitted maximal effect; nearly all actives have a fitted effect of over 55% in size
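Growth of hTDP1-complemented DT40 Tdp1-knockout cells is measured by ATP luminescence after at least 48 hr compound exposure at 37 °C, with DMSO substituting for the 20 nM CPT used in the parallel screen.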
TDP1 cell CPT = qHTS for Inhibitors of human tyrosyl-DNA phosphodiesterase 1 (TDP1): qHTS in cells in presence of CPT; chicken DT40 Tdp1-/-;hTDP1 cells + 20 nM CPT, ATP luminescence, 48 h; Potency, µM (titrated, usually from 46.2 µM), for inactives: top-dose activity change, negative = growth inhibition, hits mostly inhibitors; 12% of 420,000 active; further: potency means the concentration at half of the fitted maximal effect; nearly all actives have a fitted effect of over 55% in size
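Chicken DT40 Tdp1-/- cells stably complemented with human TDP1 were seeded at 400 cells/well in medium containing 20 nM camptothecin, exposed to pin-transferred compounds, and grown at 37 °C for at least 48 hr. Viability was read as ATP luminescence.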
ELG1 DNA repair = qHTS screen for small molecules that inhibit ELG1-dependent DNA repair in human embryonic kidney (HEK293T) cells expressing luciferase-tagged ELG1 | 2.3% of 330,000 active | HEK293T ELG1-luciferase reporter, luminescence, 16 h; DNA damage induced by 5-fluorouridine | Potency, µM (doses to about 46.1 µM), for inactives: at the highest dose activity change, negative = inhibition, usual class: inhibitors; further: potency means the concentration at half of the fitted maximal effect; nearly all actives have a fitted effect of over 55% in size
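In this reporter screen, reduction of luminescence relative to DMSO vehicle indicated activity. Compounds and 5-fluorouridine were added together to 2,000 cells per well, incubated for 16 hr at 37 °C, then developed with ONE-Glo.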
HT1080NT lethal = qHTS for induction of synthetic lethality in tumor cells producing 2HG: qHTS for the HT-1080-NT fibrosarcoma cell line | AID 686970, 2013 | HT-1080-NT fibrosarcoma viability, CellTiter-Glo ATP luminescence, 48 h | 1.6% of 360,000 active | Potency, µM (top dose mostly 46.1 µM), without a hit: top-dose activity, negative = less viability, most hits filed as cytotoxic;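 further: NT is the 2HG producing partner of a matched IDH1 knockdown line; potency means the concentration at half of the fitted maximal effect; 0% = DMSO-treated cells and -100% = media-only wells without cells; nearly all actives have a fitted effect of over 55% in size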
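Fibrosarcoma NT cells, 750 per well in 5% FBS RPMI, were exposed to compound for 48 hours. Viability: CellTiter-Glo luminescence.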
IL1B secr inh = qHTS for Inhibitors of Inflammasome Signaling: IL-1-beta AlphaLISA Primary Screen; activity change, % at 57.5 µM; 4.7% of 360,000 active; THP-1 LPS/ATP IL-1B secretion, AlphaLISA, 16 h; active compounds read low; in the data active means activity change below about -50%; inconclusive means mostly about -30% to -49%
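Secreted IL-1B measured by AlphaLISA bead assay after 16 h compound exposure of THP-1 cells; compounds (final up to 57.5 uM) added 1 h before LPS (250 ng/mL) and ATP (1.25 mM) stimulation; lower signal means less secretion.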
Numbers without * were called inactive; i = inactive; u = inconclusive; x = no result shown; [ ] = dose if it differs, or a comment. Unless noted, the call rests on the fitted dose curve; in most records, active means well fitted curve in the direction sought with a large enough effect; inconclusive means small, poorly fitted or top-dose-only effect, or another doubt; inactive means no such curve, though single readings can be large; an effect the other way counts as inactive or inconclusive. Unless noted, on the % scale 0 is the no-effect control and ±100 the full control effect.

SMILES	HT1080 IDH1KD tx	DT40 TDP1 no CPT	TDP1 cell CPT	ELG1 DNA repair	HT1080NT lethal	IL1B secr inh
CCN(CC)C(=O)COc1ccc(-c2nnc(Nc3ccc(OC)c(C(=O)NC)c3)c3ccccc23)cc1	-7%	21µM*	u	-21%	-4%	-79*
COC(=O)c1c(-c2ccccc2)nn(-c2ccccc2)c1C(=O)OC	4%	u	u	-8%	1%	4
CCC(=O)Nc1ccc2c(c1)Cc1cc([N+](=O)[O-])ccc1-2	-11%	6.5µM*	u	x	0%	-5
COc1ccc(C2N(c3ccc(Cl)cc3)N=C(C(C)=O)N(C)N2C(C)=O)cc1 (stereo unspecified)	u	u	-14%	u	u	-58*
CCCCc1c(O)nc(SCC(=O)N2CCOCC2)n(-c2ccccc2OC)c1=O	16%	-10%	-4%	0%	19%	-8
CCc1cc2c(=O)c(-c3nc4ccccc4n3C)c(C)oc2c(CN2CCOCC2)c1O	-27%	9.2µM*	8.2µM*	-14%	-15%	-16
CCC(C(=O)Nc1c(C)cccc1C)n1c(-c2ccc(-c3ccccc3)cc2)nc2ccccc21 (stereo unspecified)	-15%	15µM*	15µM*	x	-8%	-12
Cc1ccc(NC(=O)Nc2c(C)n(C)n(-c3ccccc3)c2=O)cc1C	18%	23µM*	16µM*	-12%	23%	13
CC(C)Cc1ccc(C(C)C(=O)Nc2ccccc2O)cc1 (stereo unspecified)	23µM*	8.2µM*	8.2µM*	5.8µM*	3.7µM*	-95*
Cc1ccccc1-c1nn(-c2ccc(F)cc2F)cc1CNCCCN(C)C	u	7.3µM*	u	-6%	u	-62*
COc1cc(O)c(C(CCN2CCN(c3ccccc3)CC2)c2cc(OC)c(OC)c(OC)c2)c(OC)c1 (stereo unspecified)	-14%	23µM*	21µM*	-12%	-8%	-7
N#CC(C#N)=C1C=CC=CN1/C(=C\c1ccco1)C(=O)c1ccc(Cl)cc1	u	0.92µM*	0.58µM*	u	u	-101*
CC1C(=O)C(C)C(c2ccccc2F)NC1c1ccccc1F (stereo unspecified)	28%	-18%	-17%	-18%	-5%	30
CC(=O)c1cccc(N=c2scc(-c3ccc(S(=O)(=O)N4CCOCC4)cc3)n2CCO)c1	-15%	2.6µM*	6.5µM*	u	-14%	17
Cc1cc(C)c2nccc(/C=C/c3ccc(N(C)C)cc3)c2c1	x	10µM*	11µM*	x	x	x
CCOC(=O)c1ccc(NC(=O)Nc2nncs2)cc1	0.92µM*	0.0065µM*	0.018µM*	x	1.2µM*	29
Cc1cccc(NC(=S)N2CCN(c3ccc(F)cc3)CC2)c1	27%	u	-17%	2%	u	9
Cc1cc(NC(=S)N(CCN2CCCCC2)Cc2ccco2)ccc1Cl	-18%	u	u	-3%	-23%	-97*
O=C(COc1ccc2ccccc2c1Br)N1CCCCC1	-16%	3%	u	u	19%	20
COc1ccc(CCCc2nnc(SCC(=O)Nc3ccc(C)cc3C)o2)cc1	x	u	-29%	x	x	x
COc1ccccc1N(CC(=O)NCCSCc1cccc(Cl)c1)S(C)(=O)=O	-9%	u	u	1%	-11%	27
COc1ccc(NC(=O)Cn2c(=O)n(Cc3ccco3)c(=O)c3oc4ccccc4c32)cc1Cl	x	-29%	-18%	x	x	x
CCc1ccc(C(=O)N2CCN(c3ccc(NC(=O)c4cccnc4)cc3)CC2)cc1	21%	-18%	u	23µM*	9%	i
Cc1c(Cc2ccccc2)c(=O)oc2c(C)c(OCC(=O)Nc3ccc(C#N)cc3)ccc12	16%	u	2%	9%	11%	-6
CCOC(=O)C1=C(COC(=O)/C=C/c2ccc(SC)cc2)NC(=O)NC1C (stereo unspecified)	-20%	u	-25%	10µM*	-28%	-22
SMILES	HT1080 IDH1KD tx	DT40 TDP1 no CPT	TDP1 cell CPT	ELG1 DNA repair	HT1080NT lethal	IL1B secr inh
CN1CCN([C@H]2CS(=O)(=O)N[C@@H]2COCc2ccccc2)CC1	3%	4%	u	x	27%	22
CS(=O)(=O)Nc1cc2occ(NC=O)c(=O)c2cc1Oc1ccccc1	x	-23%	2%	x	x	x
Cc1onc(-c2ccccc2)c1-c1ccnn1S(=O)(=O)c1ccc(Cl)cc1	-25%	-28%	-4%	u	-6%	x
COc1ccc(C=O)cc1Oc1nc(Cl)ncc1F	-2%	u	u	-4%	-3%	0
COC(=O)CNC(=O)c1cccc(F)c1	15%	-12%	-2%	7%	11%	19
OC(Cn1ccnc1)c1ccc(Cl)cc1Cl (stereo unspecified)	-3%	-16%	-19%	11%	-3%	-5
CN(C1=NS(=O)(=O)c2ccccc21)c1ccc(OC(=O)c2ccccc2F)cc1	3%	u	-23%	x	4%	-5
COc1ccc(C(CC(=O)c2ccccc2)S(=O)(=O)c2ccc(C)cc2)cc1 (stereo unspecified)	1%	14µM*	u	u	16%	-29
Cc1nc(C)c(-c2ccc(SCC(=O)Nc3ccccc3)nn2)s1	-21%	26µM*	23µM*	u	-13%	i
Cn1c(=O)cc(SCC(=O)NCc2ccc(F)cc2)c2cc(Cl)ccc21	x	13µM*	7.3µM*	x	x	x
CCN(CC)C(=O)[C@H]1C[C@H](CC(=O)NC(C)(C)C)C(=O)N2CCc3c([nH]c4cc(-c5ccco5)ccc34)[C@]12C	0%	18µM*	23µM*	-28%	-5%	-8
Cc1nc2nc[nH]n2c(=O)c1NS(=O)(=O)c1ccc(Br)cc1	x	-10%	6%	x	x	x
CCO[C@H]1OC(C(=O)O)=C[C@@H](c2cn(C(C)=O)c3ccccc23)[C@@H]1CCCO	13%	1%	-1%	x	13%	20
COC(=O)CCC(=O)N(C)CC1CCCN(CCc2cccc(C(F)(F)F)c2)C1 (stereo unspecified)	12%	2%	-3%	u	4%	6
COc1cc(OC)cc(C(=O)Nc2ccc(-c3nc4ccccc4o3)cc2)c1	u	16µM*	16µM*	u	u	47
